Assay results taken from ChEMBL document CHEMBL1157539, “Thousands of chemical starting points for antimalarial lead identification” (Nature, 2010).

What was measured:
Format in all cases: functional
Plasmodium falciparum [1] = assay: GSK_TCMDC: Inhibition of Plasmodium falciparum 3D7 in whole red blood cells, using parasite LDH activity as an index of growth. Test compounds present at 2uM
Plasmodium falciparum [2] = assay: GSK_TCMDC: Inhibition of Plasmodium falciparum Dd2 in whole red blood cells, using parasite LDH activity as an index of growth. Test compounds present at 2uM
HepG2 = assay: GSK_TCMDC: Percent inhibition of human HepG2 cell line. Test compounds present at 10uM.

SMILES: CCOC(=O)c1ccc2[nH]c(-c3ccc(C(=O)NCc4ccc(C(C)(C)C)cc4)cc3)nc2c1
- Inhibition (Plasmodium falciparum [1]): 94%
- Inhibition (Plasmodium falciparum [2]): 34%
- Inhibition (HepG2): 0%

SMILES: CC(C)[C@H](NC(=O)c1c(F)cccc1F)C(=O)Nc1ccc(Cc2nc3ccccc3s2)cc1
- Inhibition (Plasmodium falciparum [1]): 82%
- Inhibition (Plasmodium falciparum [2]): 72%
- Inhibition (HepG2): 3%

SMILES: CC1(C)N=C(NC(=O)Nc2ccc([N+](=O)[O-])cc2)N=C(N)N1OCc1cccc2ccccc12
- Inhibition (Plasmodium falciparum [1]): 97%
- Inhibition (Plasmodium falciparum [2]): 21%
- Inhibition (HepG2): 35%

SMILES: Nc1nc(N)c2cc(NC(=O)c3ccc(Cl)c(Cl)c3)ccc2n1
- Inhibition (Plasmodium falciparum [1]): 100%
- Inhibition (Plasmodium falciparum [2]): 83%
- Inhibition (HepG2): 100%

SMILES: Cc1cc(NC(=O)NCCN2CCC(NS(=O)(=O)c3ccc(Br)cc3)C2)c2ccccc2n1.O=C(O)C(F)(F)F (stereo not given)
- Inhibition (Plasmodium falciparum [1]): 99%
- Inhibition (Plasmodium falciparum [2]): 51%
- Inhibition (HepG2): 9%

SMILES: Cc1cc(NCCC(=O)NCCOc2ccccc2)nc(NCc2ccccc2C)n1.O=C(O)C(F)(F)F
- Inhibition (Plasmodium falciparum [1]): 92%
- Inhibition (Plasmodium falciparum [2]): 29%
- Inhibition (HepG2): 17%

SMILES: O=C(/C=C/c1ccc(Cl)c(Cl)c1)N1CCCC(CCCN2CCC(c3c[nH]c4ccccc34)CC2)C1 (stereo not given)
- Inhibition (Plasmodium falciparum [1]): 89%
- Inhibition (Plasmodium falciparum [2]): 15%
- Inhibition (HepG2): 30%

SMILES: COc1ccc(C#Cc2ccc(-c3c(C)[nH]c(C)c(Cl)c3=O)cc2)cc1
- Inhibition (Plasmodium falciparum [1]): 97%
- Inhibition (Plasmodium falciparum [2]): 97%
- Inhibition (HepG2): 0%

SMILES: O=C(Cc1ccc(Cl)cc1)NC1CCN(c2ccnc3cc(Cl)ccc23)C1.O=C(O)C(F)(F)F (stereo not given)
- Inhibition (Plasmodium falciparum [1]): 82%
- Inhibition (Plasmodium falciparum [2]): 99%
- Inhibition (HepG2): 13%

SMILES: O=C(Nc1ccc2oc(-c3ccc(Br)cc3)nc2c1)c1ccc([N+](=O)[O-])o1
- Inhibition (Plasmodium falciparum [1]): 92%
- Inhibition (Plasmodium falciparum [2]): 21%
- Inhibition (HepG2): 9%

SMILES: Cl.c1ccc(CC2=NCCN2)cc1 [TOLAZOLINE HYDROCHLORIDE]
- Inhibition (Plasmodium falciparum [1]): 94%
- Inhibition (Plasmodium falciparum [2]): 0%
- Inhibition (HepG2): 3%

SMILES: Cc1cc(-c2ccc3c(c2)CCN(CCC2CCC(NC(=O)/C=C/c4ccccc4F)CC2)CC3)on1.Cl (stereo not given)
- Inhibition (Plasmodium falciparum [1]): 94%
- Inhibition (Plasmodium falciparum [2]): 13%
- Inhibition (HepG2): 26%

SMILES: CN(C)Cc1cc2c(O)c(Cc3ccccc3)ccc2o1
- Inhibition (Plasmodium falciparum [1]): 85%
- Inhibition (Plasmodium falciparum [2]): 69%
- Inhibition (HepG2): 3%

SMILES: CCc1c[nH]c2c(N3CCCC3=O)cc(C(=O)N[C@@H](Cc3ccccc3)[C@H](O)CNC3CCCCC3)cc12.O=CO
- Inhibition (Plasmodium falciparum [1]): 100%
- Inhibition (Plasmodium falciparum [2]): 98%
- Inhibition (HepG2): 12%

SMILES: CC(=O)Nc1ccc(CN2CCN(C(c3ccc(F)cc3)c3ccc(F)cc3)CC2)cc1
- Inhibition (Plasmodium falciparum [1]): 93%
- Inhibition (Plasmodium falciparum [2]): 79%
- Inhibition (HepG2): 4%

SMILES: CC1CCc2sc(-c3nnc(SC(C)C(=O)NC4CC4)o3)cc2C1 (stereo not given)
- Inhibition (Plasmodium falciparum [1]): 83%
- Inhibition (Plasmodium falciparum [2]): 69%
- Inhibition (HepG2): 5%

SMILES: C=CCOC(=O)N1CCC(CNCc2cccc(-c3ccc(-c4nc5ccccc5[nH]4)s3)c2)C1.O=C(O)C(F)(F)F (stereo not given)
- Inhibition (Plasmodium falciparum [1]): 99%
- Inhibition (Plasmodium falciparum [2]): 63%
- Inhibition (HepG2): 9%

SMILES: Cc1cc(N[C@@H](CC(C)C)C(=O)Nc2ccccc2)nc(NCC2CCCCC2)n1.O=C(O)C(F)(F)F
- Inhibition (Plasmodium falciparum [1]): 100%
- Inhibition (Plasmodium falciparum [2]): 95%
- Inhibition (HepG2): 8%

SMILES: CN1CCC(NCc2cccc(-c3ccc(S(=O)(=O)NCCN4CCCC4)c(F)c3)c2)CC1.O=C(O)C(F)(F)F
- Inhibition (Plasmodium falciparum [1]): 91%
- Inhibition (Plasmodium falciparum [2]): 0%
- Inhibition (HepG2): 14%

SMILES: O=C(/C=C/c1ccc(Cl)c(Cl)c1)N1CCC(NCc2c[nH]c3ccccc23)CC1
- Inhibition (Plasmodium falciparum [1]): 94%
- Inhibition (Plasmodium falciparum [2]): 4%
- Inhibition (HepG2): 36%
